# Experimental data taken from PubChem BioAssay AID651550 (National Center for Advancing Translational Sciences (NCATS), 2012).
# Screen size: about 360,000 compounds; about 1,100 (0.31%) were called active. This is one part of a sample in which actives are shown more often than they occur. A number with no mark means an inactive call. Rule as the data show it: active = activity change below about -80%; inconclusive = mostly about -51% to -80%; inactive = weaker than that.
# Target: RAC-alpha serine/threonine-protein kinase (Homo sapiens) (UniProt P31749)
# Test: HTS Assay for Inhibitors of Akt Phophorylation: Primary Screen
# Conditions: Neuro2A IGF-stimulated pAkt S473 HTRF, 20 min; at 50 µM, active compounds read low
# Outline: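 Neuro2A cells (4,500/well, DMEM with 0.5% FBS) were treated with compound at a single 50 µM final concentration, stimulated with 6 nM IGF for 20 min at 37 °C, and lysed. Phospho-Akt Ser473 was read by HTRF as 665/615 ratio ×10^4.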
# % is scaled to controls: 0 for no effect and ±100 for the full control effect.
row,Structure (SMILES),activity change
1,Cc1ccc(Nc2nc(-c3ccc(O)cc3O)cs2)nc1,inactive
2,C=CCNc1nc(C)nc(OC)n1,inactive
3,COC(=O)[C@]12CCCCC=C1N(Cc1ccc(Cl)cc1Cl)C(=O)[C@H](CC(=O)NCc1cccc3ccccc13)C2,inactive
4,O=C(CN1C(=O)NC2(CCCCCC2)C1=O)NC1CC1,inactive
5,COc1ccc(C(C(=O)NCc2ccccc2)n2c(=O)c(-c3ccccc3)nc3ccccc32)cc1 (stereo unspecified),inactive
6,COc1cccc(N(C(=O)CNC(=O)c2ccco2)C(C(=O)NC2CCCCC2)c2cccnc2)c1 (stereo unspecified),inactive
7,CCc1cccc(NC(=S)N(CCN(C)C)C2CCN(C(C)C)CC2)c1,inactive
8,NC(=NC(=O)c1ccccc1)N1CCOCC1,inactive
9,Cc1cc(=O)n2nc(N3CCC(C(=O)Nc4c(F)c(F)c(F)c(F)c4F)CC3)sc2n1,inactive
10,O=C(O)CCN1C(=O)CC2(CCCCC2)C1=O,-117% (active)
11,Cc1cc(NC(=O)CSc2nc(C(C)C)nc3sc4c(c23)CCC(C)C4)no1 (stereo unspecified),-89.6% (active)
12,CCCCOCCCNC(=O)C[C@@H]1C[C@@]2(C(=O)OCC)CCCC=C2N(CCC2=CCCCC2)C1=O,inactive
13,NNC(=O)CSc1nnc(-c2ccccc2)n1-c1ccccc1,inactive
14,CCCCNC(=S)N/N=C1\CCCCc2ccccc21,inactive
15,Cc1cc(Cl)ccc1OCc1nc(-c2ccncc2)no1,inactive
16,O=C(CCn1ccc([N+](=O)[O-])n1)Nc1nccs1,inactive
17,O=C(CN1C(=O)CCS(=O)(=O)c2ccccc21)NCc1ccc(F)cc1,11.8%
18,Cc1cc(C)cc(NC(=O)N2CCC(NC(=O)c3ccc(F)cc3)CC2)c1,-96.8% (active)
19,Cc1nonc1NC(=O)CSc1nc2ccccc2cc1C#N,inactive
20,Cc1ccccc1NC(=O)CSC(=O)c1ccccc1,inactive
21,CCC(c1nnnn1Cc1ccco1)N(CCc1ccccc1)Cc1cc2cccc(C)c2[nH]c1=O (stereo unspecified),-20.5%

row,Structure (SMILES),activity change
1,CCC(C(=O)Nc1c(C)cccc1C)n1c(-c2cc(C)cs2)nc2ccccc21 (stereo unspecified),inactive
2,Cc1ccc(N(Cc2ccccc2O)C(=O)c2ccccc2F)cc1,inactive
3,CCc1c(Nc2ccccc2C)nc(N)[nH]c1=O,inactive
4,Nc1nnc(SCn2nnc3ccccc3c2=O)s1,inactive
5,CCOC(=O)[C@]12CCCC=C1N(CCC1=CCCCC1)C(=O)[C@H](CC(=O)N1CCN(C(=O)c3ccco3)CC1)C2,inactive
6,CCc1nc2sc3c(Cl)ncnc3c2c2c1CCCC2,inactive
7,CC1(C(=O)NCc2ccccc2)CN(S(C)(=O)=O)CC(=O)N1CC(F)(F)F (stereo unspecified),inactive
8,Nc1ccc(N=Nc2ccccc2Cl)c(N)n1,inactive
9,Cc1ccccc1CN1C(=O)CSCC1(C)C(=O)Nc1c(C)cccc1C (stereo unspecified),inactive
10,CCOc1ccc(NC(=O)CCS(=O)(=O)c2cccc3nsnc23)cc1,inactive
11,Cc1cccc(C)c1NC(=O)C(c1cccc(F)c1)N1CCN(C)CC1 (stereo unspecified),inactive
12,CCN(C(=O)CSc1ncnc2c1cnn2-c1ccccc1)C1CCS(=O)(=O)C1 (stereo unspecified),inactive
13,Cc1cc(OCCOc2cccc3cccnc23)c(C)cc1Cl,inactive
14,Cc1cccc(NC(=O)CSc2nc3c(c(=O)[nH]2)CCCC3)c1C,inactive
15,CC(NCCO)C(=O)C12CC3CC(CC(C3)C1)C2 (stereo unspecified),inactive
16,O=C(CCS(=O)(=O)c1cccc2nonc12)NCCc1ccccc1Cl,2.49%
17,CCOC(=O)[C@]12CCCC=C1N(CCC1=CCCCC1)C(=O)[C@H](CC(=O)NCCCCc1ccccc1)C2,inactive
18,Cc1nc2c(c(C)nn2-c2ccccc2)c(C)c1C,inactive
19,C=C1C(=O)OC2C1CCC(C)=CCCC1(C)OC21 (stereo unspecified),inactive
20,CCc1ccccc1N(CC(=O)NCCSCc1ccco1)S(C)(=O)=O,inactive
21,Cc1cc(Br)cn2c(Cc3ccccc3C(F)(F)F)c(-c3ccc(Cl)cc3)nc12,inactive

row,Structure (SMILES),activity change
1,CCOCCn1c(-c2ccccc2)nc2ccccc21,inactive
2,Cc1cccc(OCc2nnc(SCc3nc4cc(C(F)(F)F)ccc4c(=O)[nH]3)o2)c1,-3.13%
3,COCCN1C(=O)c2oc3c(C)cc(C)cc3c(=O)c2C1c1cccc(O)c1 (stereo unspecified),-117% (active)
4,CCC(C)CN1C(=O)CN(S(C)(=O)=O)CC1(C)C(=O)Nc1ccc2c(c1)OCCO2 (stereo unspecified),inactive
5,FC(F)(F)c1cc(-c2ccco2)nc(NCc2ccc(Cl)cc2)n1,-102% (active)
6,COC(=O)[C@@]12C[C@@H](CC(=O)N3CCCCC3)C(=O)N(Cc3ccc4c(c3)OCO4)C1=CCC(C)(C)C2,inactive
7,CCn1cc(C(=O)NCC2CCCO2)c(=O)c2cc(S(=O)(=O)N3CCCCC3)ccc21 (stereo unspecified),-109% (active)
8,COc1ccc(-n2ncc3c(N4CCc5ccccc54)ncnc32)cc1,-95.4% (active)
9,Cc1ccnc(NC(=O)CCC(=O)N(CC(=O)NCc2ccccc2)Cc2ccco2)c1,inactive
10,Cc1nnc(N/N=C/c2ccccn2)[nH]c1=O,inactive
11,Cc1cccc(C)c1NC(=O)CCS(=O)(=O)c1cccc2nsnc12,-101% (active)
12,COC(=O)c1ccc2nc(-c3ccc(F)cc3)c(Cc3ccc(C)cc3)n2c1,inactive
13,O=C(NNC(=O)C1CCN(c2ncccn2)CC1)c1ccccc1,inactive
14,CCn1cc(C(=O)NC2CCCCCC2)c(=O)c2cc(S(=O)(=O)N3CCCCC3)ccc21,inactive
15,COc1ccc(C2/C(=C(/O)c3ccc(OC(C)C)cc3)C(=O)C(=O)N2CCCN2CCOCC2)cc1 (stereo unspecified),inactive
16,CCOC(=O)c1c(NC(=O)CCCN2CCOCC2)sc2c1CC(C)(C)OC2,inactive
17,FC(F)(F)c1cccc(-c2nc3ccccc3n2C(c2ccccc2)c2nc3ccccc3[nH]2)c1 (stereo unspecified),inactive
18,COCCN1C(=O)C(=O)/C(=C(/O)c2ccc(S(=O)(=O)N3CCOCC3)cc2)C1c1ccc(O)c(OC)c1 (stereo unspecified),inactive
19,O=C(C[C@H]1CC[C@@H](NC(=O)c2ccncc2)[C@@H](CO)O1)NCC1CC1,inactive
20,COC(=O)c1nc(NC(=O)c2ccc(Cl)cc2)n[nH]1,inactive
21,Cc1cccc(NC(=O)CSC(N)=O)c1C,-113% (active)

row,Structure (SMILES),activity change
1,COc1ccc(C(=O)NC2CCN(C(=O)Nc3ccc(F)cc3)CC2)cc1,inactive
2,NS(=O)(=O)c1ccc(CCNC(=O)NC2CCCCC2)cc1,inactive
3,COc1ccc(S(=O)(=O)N[C@@H]2C=C[C@@H](CC(=O)N3CCc4ccccc4C3)O[C@@H]2CO)cc1,inactive
4,Cc1ccc(-c2c3c(=O)n(C)c(=O)n(C)c3cn2-n2cnnc2)cc1,-111% (active)
5,Cc1cccc2nc(CNc3ccc(F)cc3)cn12,-128% (active)
6,COc1ccccc1NC(=O)C1CCN(C(=O)c2ccc(C(C)(C)C)cc2)CC1,inactive
7,COC(=O)C[C@H]1C=C[C@@H](NS(=O)(=O)c2ccc(C)cc2)[C@@H](CO)O1,inactive
8,COc1ccc(C(CNC(=O)CSc2ccccc2)N2CCOCC2)cc1 (stereo unspecified),inactive
9,COc1ccc(-c2nc3ccccc3n2CCC(C)C)cc1OC,-7.53%
10,O=C(Cc1cccs1)Nc1ccc([N+](=O)[O-])cc1,inactive
11,Cc1nc2cc(NC(=O)CSc3nc4c(C)cccc4cc3C#N)ccc2s1,-95.1% (active)
12,S=C(NCCC1=CCCCC1)Nc1ccccc1,-117% (active)
13,Cc1ccc(S(=O)(=O)N2[C@@H](Cc3ccccc3)CO[C@H]2CC(=O)OCc2ccccc2)cc1,inactive
14,O=C(O)Cc1csc(-c2cccc(Oc3ccccc3)c2)n1,inactive
15,Cc1cccc(NC(=O)C2CCCN2S(=O)(=O)c2ccc(F)cc2)c1C (stereo unspecified),-118% (active)
16,COc1ccccc1P(=O)(c1ccccc1)c1ccccc1NC(C)=O (stereo unspecified),inactive
17,Cc1[nH]c2ccccc2c1C(=O)c1cc([C@H](NC(=O)OC(C)(C)C)C(C)C)sc1N,inactive
18,O=C(NCc1ccccc1)C(c1ccc(F)cc1)N1CCN(C(=O)C2CCCO2)CC1 (stereo unspecified),inactive
